From the supplement of paper PMC6609913 come the findings set out here.

Where a name gives a salt, the structure may show the parent alone. ± gives the standard deviation of the averaged measurements. Over roughly 1,300 compounds, “normalised cell viability” has its median near 1; the lowest 2% begin near 0.14. Only a selection was taken, and the lowest values are over-represented in it overall.

For this assay, the system named is V-C8 (BRCA2-deficient hamster cells). Briefly: normalised cell viability (fraction of plate median); higher = more viable cells (less toxic). The settings on record: 5 µM. An outline of the steps:
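In two screens, library drugs at 5 μM were given for 3 days (screen 1) or 6 days (screen 2) to hamster V-C8 cells without BRCA2 and V-C8 cells with BRCA2 restored, seeded 24 h earlier in 96-well plates. A resazurin assay gave the cell viability readout, expressed as modified robust per cent of sample against the plate median, with triplicate wells averaged.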

Compound `CCN(CC)CCOc1ccc(C(=C(Cl)c2ccccc2)c2ccccc2)cc1` [Clomiphene citrate (Z,E)] displayed a normalised cell viability (treatment time: 3 days) of 0.142 ± 0.002 and a normalised cell viability (treatment time: 6 days) of 0.118 ± 0.011.
In the case of `CO[C@H]1/C=C/O[C@@]2(C)Oc3c(C)c(O)c4c(O)c(c5c(nc6cc(C)ccn65)c4c3C2=O)NC(=O)/C(C)=C\C=C\[C@H](C)[C@H](O)[C@@H](C)[C@@H](O)[C@@H](C)[C@H](OC(C)=O)[C@@H]1C` [Rifaximin], the normalised cell viability runs as follows: (treatment time: 3 days) 0.964 ± 0.023; (treatment time: 6 days) 0.928 ± 0.017.
With `CC[N+](CC)(CC(=O)Nc1c(C)cccc1C)Cc1ccccc1` [Denatonium benzoate], the normalised cell viability was 1.01 ± 0.031 (treatment time: 3 days) and 1.07 ± 0.019 (treatment time: 6 days).
`C[C@@H]1NC(=O)NC1=O` [Methylhydantoin-5-(L)]: the normalised cell viability reads like this: (treatment time: 3 days) 1 ± 0.089; (treatment time: 6 days) 1.07 ± 0.013.
`CC(=O)O[C@H]1C(=O)[C@@]2(C)[C@H]([C@H](OC(=O)c3ccccc3)[C@]3(O)C[C@H](OC(=O)[C@H](O)[C@@H](NC(=O)c4ccccc4)c4ccccc4)C(C)=C1C3(C)C)[C@]1(OC(C)=O)CO[C@@H]1C[C@@H]2O` [Paclitaxel] showed a normalised cell viability (treatment time: 3 days) of 0.193 ± 0.01 and a normalised cell viability (treatment time: 6 days) of 0.199 ± 0.0046.
As for `CN(C)CCOC(c1ccccc1)c1ccccc1.Cn1c(=O)c2[nH]c(Cl)nc2n(C)c1=O` [Dimenhydrinate], the normalised cell viability is 1.08 ± 0.086 (treatment time: 3 days) and 1.04 ± 0.024 (treatment time: 6 days).
With `Cc1ccccc1N1C(=O)c2cc(S(N)(=O)=O)c(Cl)cc2NC1C` (stereo not given) [Metolazone], the normalised cell viability by setting is: (treatment time: 3 days) 1.11 ± 0.073; (treatment time: 6 days) 1.06 ± 0.07.
As to `CCSc1ccc2c(c1)N(CCCN1CCN(C)CC1)c1ccccc1S2` [Thiethylperazine dimalate], the normalised cell viability reads like this: (treatment time: 3 days) 0.932 ± 0.029; (treatment time: 6 days) 1.1 ± 0.35.
For the compound `CN[C@@H]1[C@@H](O[C@H]2O[C@H](CO)[C@@H](N)[C@H](O)[C@H]2O)OC2C[C@@H](N)[C@@H](O[C@H]3[C@H](O)[C@@H](O)[C@H](N)C[C@@H]3N)OC2[C@@H]1O` (stereo not given in full) [Apramycin], the normalised cell viability amounted to 0.995 ± 0.057 (treatment time: 3 days) and 1.03 ± 0.019 (treatment time: 6 days).
In turn, `O=C1NCCN1CCN1CCC(c2cn(-c3ccc(F)cc3)c3ccc(Cl)cc23)CC1` [Sertindole] registered a normalised cell viability (treatment time: 3 days) of 0.385 ± 0.019 and a normalised cell viability (treatment time: 6 days) of 0.591 ± 0.069.
`OCCN1CCN(CC/C=C2/c3ccccc3Sc3ccc(Cl)cc32)CC1` [Zuclopenthixol hydrochloride]: the normalised cell viability is 0.605 ± 0.014 (treatment time: 3 days) and 0.61 ± 0.032 (treatment time: 6 days).
As for `CC1(C)[C@@H](OC(=O)CCC(=O)O)CC[C@]2(C)[C@H]3C(=O)C=C4[C@@H]5C[C@@](C)(C(=O)O)CC[C@]5(C)CC[C@@]4(C)[C@]3(C)CC[C@@H]12` [Carbenoxolone disodium salt], the normalised cell viability is, setting by setting: (treatment time: 3 days) 1 ± 0.041; (treatment time: 6 days) 1.15 ± 0.26.
Turning to `CC(O)(P(=O)(O)O)P(=O)(O)O` [Etidronic acid, disodium salt], the normalised cell viability runs as follows: (treatment time: 3 days) 1.03 ± 0.024; (treatment time: 6 days) 1.05 ± 0.046.
`Cc1ccnc2c1NC(=O)c1cccnc1N2C1CC1` [Nevirapine] returned a normalised cell viability (treatment time: 3 days) of 0.942 ± 0.023 and a normalised cell viability (treatment time: 6 days) of 0.994 ± 0.039.
`C[n+]1ccccc1/C=N/O` [Pralidoxime chloride]: the normalised cell viability was determined as 1.03 ± 0.029 (treatment time: 3 days) and 1.02 ± 0.06 (treatment time: 6 days).
`CN(C/C=C/c1ccccc1)Cc1cccc2ccccc12` [Naftifine hydrochloride] yielded a normalised cell viability (treatment time: 3 days) of 0.199 ± 0.019 and a normalised cell viability (treatment time: 6 days) of 0.219 ± 0.0077.
As for `CN(C)CCN1C(=O)c2ccccc2N(C)c2ccccc21` [Dibenzepine hydrochloride], the normalised cell viability is, setting by setting: (treatment time: 3 days) 0.191 ± 0.011; (treatment time: 6 days) 0.215 ± 0.0073.
On to `CCCC(=O)Nc1ncnc2c1ncn2[C@@H]1O[C@@H]2COP(=O)(O)O[C@H]2[C@H]1OC(=O)CCC` [Bucladesine sodium salt], for which the normalised cell viability by setting is: (treatment time: 3 days) 0.995 ± 0.021; (treatment time: 6 days) 1.04 ± 0.014.
As for `Cc1ccc(S(=O)(=O)NC(=O)NN2CC3CCCC3C2)cc1` (stereo not given) [Gliclazide], the normalised cell viability reads like this: (treatment time: 3 days) 1.04 ± 0.049; (treatment time: 6 days) 0.979 ± 0.091.
Consider `CCOC(=O)OC(C)OC1=C(C(=O)Nc2ccccn2)N(C)S(=O)(=O)c2ccccc21` (stereo not given) [Ampiroxicam], for which the normalised cell viability stood at 1.03 ± 0.055 (treatment time: 3 days) and 1.02 ± 0.041 (treatment time: 6 days).
On to `Cc1cc(N)c2ccccc2[n+]1CCCCCCCCCC[n+]1c(C)cc(N)c2ccccc21` [Dequalinium dichloride], for which the normalised cell viability came out at 0.171 ± 0.0032 (treatment time: 3 days) and 0.162 ± 0.013 (treatment time: 6 days).
Regarding `CN(CCCCCCCCCCN(C)C(=O)Oc1cccc([N+](C)(C)C)c1)C(=O)Oc1cccc([N+](C)(C)C)c1` [Demecarium bromide], the normalised cell viability is 0.828 ± 0.022 (treatment time: 3 days) and 0.812 ± 0.013 (treatment time: 6 days).
Consider `C[C@H]1NC(=O)NC1=O` [Methylhydantoin-5-(D)], for which the normalised cell viability (treatment time: 3 days) is 0.968 ± 0.032 and the normalised cell viability (treatment time: 6 days) is 0.954 ± 0.077.
Taken in the same sequence, the figures for `CCCCc1nc(Cl)c(CO)n1Cc1ccc(-c2ccccc2-c2nnn[nH]2)cc1` [Losartan] were 1.019 ± 0.0051 and 1.052 ± 0.0052.
For `CNC(=C[N+](=O)[O-])NCCSCc1ccc(CN(C)C)o1` [Ranitidine hydrochloride], the normalised cell viability turned out to be 1.02 ± 0.13 (treatment time: 3 days) and 1.08 ± 0.045 (treatment time: 6 days).
Take `Clc1ccc(C(Cn2ccnc2)OCc2c(Cl)cccc2Cl)c(Cl)c1` (stereo not given) [Isoconazole]: the normalised cell viability (treatment time: 3 days) was 1.12 ± 0.04 and the normalised cell viability (treatment time: 6 days) worked out at 1.09 ± 0.045.
On to `CN(C)CCOc1ccc(/C(=C(/CCCl)c2ccccc2)c2ccccc2)cc1` [Toremifene], for which the normalised cell viability (treatment time: 3 days) came out at 0.716 ± 0.067 and the normalised cell viability (treatment time: 6 days) stood at 0.875 ± 0.052.
For `CC(=O)OCC(=O)[C@@]1(OC(C)=O)[C@@H](C)C[C@H]2[C@@H]3C[C@H](F)C4=CC(=O)C=C[C@]4(C)[C@@]3(F)[C@@H](O)C[C@@]21C` [Diflorasone Diacetate], the normalised cell viability (treatment time: 3 days) worked out at 1.18 ± 0.074 and the normalised cell viability (treatment time: 6 days) was found to be 1.02 ± 0.051.
On to `O=C(Nc1ccc([N+](=O)[O-])cc1Cl)c1cc(Cl)ccc1O` [Niclosamide], for which the normalised cell viability amounted to 0.124 ± 0.0032 (treatment time: 3 days) and 0.0967 ± 0.0062 (treatment time: 6 days).
Taken in the same sequence, the figures for `CCN(CC)C(=O)/C(C#N)=C/c1cc(O)c(O)c([N+](=O)[O-])c1` [Entacapone] were 0.957 ± 0.024 and 1.06 ± 0.059.
